Most compounds without a hit are left out; they make up all but 2.9% or so of the library.
Nrf2 block: blocks Nrf2 signaling; 360,000 tested, 2.1% active; A549 ARE-Fluc reporter, luciferase luminescence, 18-24 h; Potency, µM (highest dose often 46 µM), usual class: inhibitors; also: nearly all actives have a fitted effect of over 60% in size
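Nrf2 activity is the BugLite luminescence, read 15 min after reagent at room temperature, following CellTiter-Fluor cytotoxicity readout (30 min, 37C). Compound titrations were applied for 18-24 h to 5000 A549 ARE_Fluc cells/well in 5% FBS OPTI-MEM.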
Nrf2 activator: activators of Nrf2 (ARE) signaling | AREc32 ARE-luciferase reporter (MCF7-derived line), luminescence, 24 h | Potency, µM (top dose mostly 46.1 µM), hits mostly activators | 410,000 tested, 0.31% active; also: nearly all actives have a fitted effect of over 65% in size
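AREc32 cells carrying an ARE-driven firefly luciferase reporter were seeded at 1000 cells/well in OPTI-MEM with 5% FBS, then exposed to compound for 24 hr at 37 deg C. Luminescence was read with Steady-Glo after 30 min at RT.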
ATXN viability: reduces viability in counter-screen for ATXN expression inhibitors; S2 cells (HEK-293 line with an ATXN2-luciferase reporter) viability, CellTiter-Fluor protease fluorescence, 24 h; Potency, µM (titrated, usually from 56.7 µM), hits mostly cytotoxic; 400,000 tested, 0.49% active; also: nearly all actives have a fitted effect of over 40% in size
ATXN2 expr inh: ATXN2 expression inhibition. Potency, µM (doses to about 57 µM), usual class: inhibitors. HEK-293 ATXN2-luciferase reporter, luminescence, 24 h. 360,000 tested, 0.72% active. AID 1745845; also: nearly all actives have a fitted effect of over 55% in size
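ATXN2-luciferase reporter cells (luciferase flanked by upstream and downstream ATXN2 gene portions) were treated 24 h at 37 °C with compounds at up to 57 uM. SteadyGlo luminescence gave expression; GF-AFC fluorescence gave viability.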
A549 tox: counter-screen for Nrf2 inhibitors: cytotoxicity in A549 cells; 390,000 tested, 0.16% active; AID 504648; A549 ARE-Fluc cells, CellTiter-Fluor viability, 18-24 h; Potency, µM (top dose mostly 46 µM), most hits filed as inhibitors
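Cytotoxicity counterscreen: CellTiter-Fluor fluorescence was measured in A549 ARE_Fluc cells after 18-24 h of compound exposure in a concentration series. The subsequent BugLite luminescent read reports ARE-luciferase activity.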
Large screens that a line does not name were inactive; ! = not confirmed by another sample. Calls follow the shape of the dose curve; as a rule, active = well fitted curve in the direction sought with a large enough effect; inconclusive = small, poorly fitted or top-dose-only effect, or another doubt; inactive = no such curve, though single readings can be large; an effect the other way counts as inactive or inconclusive.

CCCn1c(/C=C/c2ccccc2)nc2ccccc21	Nrf2 block inconclusive, ATXN viability inconclusive
Cc1ccc(NC(=S)N/N=C/c2ccc([N+](=O)[O-])s2)cc1	Nrf2 block inconclusive, ATXN2 expr inh inconclusive, A549 tox 23µM (no result: ATXN viability)
Cc1ccccc1Nc1cc2ccccc2c(=O)[nH]1	Nrf2 block inconclusive, ATXN viability inconclusive, A549 tox 16µM
COc1ccc(-n2c(=S)[nH]c3cc(C(=O)Nc4ccc(C)c(F)c4)ccc3c2=O)c(OC)c1	Nrf2 block 23.1µM
COc1ccc(NC2=Nc3ccccc3N3C2=Nc2c(c(C)nn2-c2ccc(C)cc2)C3c2cccnc2)cc1 (configuration not stated)	none
O=C(/C=C\c1ccco1)NC(=S)Nc1ccccc1O	Nrf2 activator 7.08µM
C=CC[C@@H](CC(=O)N(CCO)Cc1ccccc1)C(=O)N[C@@H](COC(=O)[C@H](CC=C)CC(=O)OC(C)(C)C)Cc1c[nH]c2ccccc12	Nrf2 block 23µM, ATXN2 expr inh inconclusive, A549 tox inconclusive (no result: ATXN viability)
O=S(=O)(NCC1CCN(c2ccc(S(=O)(=O)N3CCOCC3)cc2)CC1)c1ccc(F)cc1	Nrf2 block 20.6µM, A549 tox inconclusive
CN(C)CCNC(=O)c1cccc2ccc(-c3ccc(-c4ccccc4)cc3)nc12	Nrf2 activator 4.5µM, ATXN viability 27µM, A549 tox inconclusive
COc1ccc(CNc2oc(-c3ccc(COc4ccc(OC)cc4)o3)nc2C#N)cc1	Nrf2 block inconclusive
C=CCNC(=O)c1cc(Cl)ccc1Cl	none
COc1cc(-c2cnc3ccccc3c2)cc2c1OCCN(C(=O)CCC(=O)c1ccc(F)cc1)C2	none (no result: Nrf2 block, Nrf2 activator, ATXN2 expr inh, A549 tox)
CCC[C@@H](CN[C@@H](CNC)C(C)C)NCCCCc1ccccc1	ATXN viability inconclusive, ATXN2 expr inh inconclusive
COC(=O)c1ccc2nc(NC(=O)C(C)(C)C)sc2c1	Nrf2 block 4.11µM, ATXN2 expr inh inconclusive
Oc1cccc2ccc(/C=C/c3ccccc3Cl)nc12	Nrf2 activator inconclusive (no result: ATXN2 expr inh)
CN1C(=O)C2(NCCc3c2[nH]c2ccccc32)c2ccccc21 (configuration not stated)	none
COC(=O)CN1C(=O)[C@@H]2[C@H](C1=O)[C@@H]1CC(C(=O)OC)=C[C@@H](C(=O)OC)C3C1=C(C(=O)[C@@]3(C)NC(=O)c1ccccc1)[C@@H]2C (some centres not stated)	none (no result: Nrf2 activator, ATXN viability, ATXN2 expr inh)
CN(Cc1ccccc1)c1ncnc2[nH]ncc12	ATXN viability inconclusive
Cc1ccc(S(=O)(=O)CCC(=O)N(CCCN2CCOCC2)c2nc3ccccc3s2)cc1	Nrf2 block inconclusive, Nrf2 activator 12.6µM, ATXN viability inconclusive, ATXN2 expr inh inconclusive
COc1cccc(C2c3c(ncn(-c4ccccc4-c4ccccc4)c3=N)Oc3ccc4ccccc4c32)c1 (configuration not stated)	none (no result: Nrf2 activator, ATXN viability, ATXN2 expr inh)
Cn1cc(CN2CCC(C3(c4ccccn4)NC(=O)N(CC4CCCO4)C3=O)CC2)c2ccccc21 (configuration not stated)	none (no result: Nrf2 block, Nrf2 activator, ATXN2 expr inh, A549 tox)
CS(=O)(=O)c1nc(S(=O)(=O)c2ccc(Cl)cc2)c(N2CCC3(CC2)OCCO3)s1	Nrf2 block inconclusive, Nrf2 activator 10µM (no result: ATXN2 expr inh)
O=c1c2ccccc2sc2ccc(C#CC3(O)CCCCC3)cc12	Nrf2 block 21µM, ATXN viability inconclusive
O=C(NNc1ccccc1)C(=O)NNS(=O)(=O)c1ccc([N+](=O)[O-])cc1	Nrf2 block 18.4µM
CCc1ccc(NCc2cc3ccc(OC)cc3n(CC(=O)Nc3ccc(C(C)C)cc3)c2=O)cc1	Nrf2 block inconclusive
Cc1cc2c(s1)c1cnn(Cc3ccc(C(F)(F)F)cc3F)c(=O)c1n2C	none (no result: Nrf2 activator, ATXN viability, ATXN2 expr inh)
C=C(C)CNC(=S)N/N=C/c1ccco1	Nrf2 activator 11µM
COC(c1ccccc1)(c1ccccc1)[C@H](Oc1nc(C)cc(C)n1)C(=O)O	none (no result: Nrf2 block, Nrf2 activator, A549 tox)
O=C(NCCc1nc2ccccc2[nH]1)c1ccc(F)cc1	none (no result: Nrf2 block)
COc1ccccc1CCNC(=O)CCSc1nc(-c2ccco2)cc(C(F)(F)F)n1	Nrf2 block 18µM
COc1ccc(NC(=O)c2ccc3c(=O)n(-c4ccc(OC)cc4OC)c(=S)[nH]c3c2)c(OC)c1	Nrf2 block 25.9µM
COc1cccc(CN2C(=O)NC(C)(C3CCN(Cc4cc(Cl)ccc4O)CC3)C2=O)c1OC (configuration not stated)	none (no result: Nrf2 block, Nrf2 activator, ATXN2 expr inh, A549 tox)
CC[n+]1c(/C=C/c2ccc(OC)c(OC)c2)ccc2ccccc21	Nrf2 block inconclusive (no result: ATXN2 expr inh)
Cc1cccc(-n2ncc3c2CCCC3NC(=O)Cc2c(C)noc2C)c1C (configuration not stated)	Nrf2 block 8.2µM
COc1ccc2c(c1)Oc1ncn(CCN3CCOCC3)c(=N)c1C2c1ccc(OC)c(OC)c1 (configuration not stated)	none (no result: Nrf2 activator, ATXN viability, ATXN2 expr inh)
Cc1oc(-c2ccccc2NC(=O)c2ccsc2)nc1CN(C)Cc1ccc2c(c1)CCCN2C	none (no result: Nrf2 block, Nrf2 activator, ATXN2 expr inh, A549 tox)
Cc1ccc(-n2cc(CNCCc3cscn3)c(-c3ccc(F)cc3)n2)cc1	ATXN viability inconclusive, ATXN2 expr inh inconclusive
O=C(c1cc(C(=O)c2ccco2)cc(C(=O)c2ccco2)c1)c1ccco1	none
Cc1cccc2sc(NC(=O)c3ccc(Cl)s3)nc12	Nrf2 activator 7.1µM
Cc1ccc(-n2nc3cc(C)c(NC(=O)COc4ccccc4)cc3n2)cc1	none (no result: Nrf2 block)
CN(C(=O)CSc1nc2ccc(NC(=O)c3ccccc3F)cc2s1)c1ccccc1	Nrf2 block inconclusive, A549 tox inconclusive
Nc1nccc(/C=C/c2c(F)cccc2Cl)n1	Nrf2 block inconclusive, Nrf2 activator 10µM
Cc1cccc(-n2ncc3c2CCCC3NC(=O)CCc2cccnc2)c1C (configuration not stated)	Nrf2 block 7.3µM
COC(=O)c1ccc(C2NC(=S)N(c3ccccc3)C(C)=C2C(=O)Nc2ccccc2OC)cc1 (configuration not stated)	Nrf2 block inconclusive (no result: A549 tox)
COc1ccc(-c2cc(C)no2)cc1S(=O)(=O)NCc1cccs1	Nrf2 block inconclusive (no result: ATXN viability, ATXN2 expr inh)
COc1ccc(Cc2nn3c(-c4ccccc4Br)nnc3s2)cc1	Nrf2 block 16µM
Cc1ccc(-c2csc(NC(=O)c3cccc(C)c3)c2C(=O)O)cc1	Nrf2 block 7.31µM
CCCn1c(N)c(C(=O)CSc2nnc(Cc3cccs3)n2C2CC2)c(=O)n(C)c1=O	Nrf2 block 12µM (no result: ATXN2 expr inh)
O=C(NCc1cccc(Cl)c1)c1cccc2c(-c3cccnc3)coc12	ATXN viability 20µM, ATXN2 expr inh 28.2µM (no result: Nrf2 block, A549 tox)
N#Cc1c(C(F)(F)F)cc(-c2cccs2)nc1SCc1ccc(F)cc1	none
Nc1[nH]n2c(=O)c3c(nc2c1N=Nc1ccccc1)CCCC3	ATXN viability inconclusive, ATXN2 expr inh inconclusive, A549 tox 13µM (no result: Nrf2 block)
CCOC(=O)C1CCN(Cc2cn3c(-c4ccc(OC)cc4)nnc3s2)CC1	none (no result: Nrf2 block)
